In PubChem BioAssay (NCATS):
Active and inactive are the calls of the source. Calls come from the whole dose curve; as a rule, active = well fitted curve in the direction sought with a large enough effect; inconclusive = small, poorly fitted or top-dose-only effect, or another doubt; inactive = no such curve, though single readings can be large or run the other way.

test: Validation qHTS assay for inhibitors of Activation Induced Cytidine Deaminase (AID): UDG Counterscreen signal (AID 1347427); settings: biochemical UDG counterscreen, fluorescence signal; series mostly up to 115 µM; activity, negative = inhibition: at the top concentration; for activity, negative = inhibition: 0% is about no effect
Source text: Assay Provider (PI) Patricia Gearhart Ph.D.
National Institute on Aging
National Institute of Health (NIH), Bethesda, MD
Assay Provider (PI) Rahul Kohli Ph.D.
Perelman School of Medicine
University of Pennsylvania, Philadelphia, PA
Activation-Induced Deaminase (AID) is a cytosine deaminase which converts cytosine into uracil within stretches of ssDNA. The presence of uracil in DNA initiates a cascade of mutagenic DNA repair to introduce point mutations and DNA double strand breaks. Specific targeting of AID to the immunoglobulin heavy chain loci (Igh) promotes mutagenesis in the antibody variable region for somatic hypermutation (SHM) or switch regions leading to class switch recombination (CSR). However, AID also plays a role in accumulating unnecessary mutations across the genome. Mis-targeting of AID results in the initiation of tumor development and leads to greater drug resistance among cancer cells when continually expressed. To identify an AID inhibitor, a small molecule library will be screened in collaboration with NCATS core facility at NIH. To confirm biological function, inhibitors will be examined in an in vitro murine B-cell activation assay and subsequent secondary validation screens. Top molecules will be further screened to identify inhibitory efficacy against a wild type primary splenocytes assay. Using these approaches, we hope to identify a small molecule with great efficacy and low toxicity for use as a molecular probe to further characterize AID's intricacies, or even as a therapeutic.
A FRET based analysis of cytosine deamination, was developed to identify potential inhibitors of AID catalytic activity. This screen has two signal output, Read 1 evaluates the AID inhibition response. The second readout (Read 2) evaluates UDG response and is uses as a counterscreen to exclude false positive inhibitors. Inhibition in AID and inactivity in the UDG signal is the desired outcome for this assay.
SEQUENCE No. (e.g., 1, 2, 3, etc.); […] (e.g., Cells, Incubation, Reagent, etc.); VALUE; DESCRIPTION
1a; Reagent; 3 uL; [4/3x] 1 uM AID/2.67 U/mL UDG
1b; Reagent; 3 uL; 2 U/mL UDG
1c; Reagent; 3 uL; 1 uM AID
2a; Compound; 46 nL; Follow-up plates (0.64 uM - 10 mM)
2b; Control; 46 nL; ATA ([…] - 10 mM)
3; Time; 10 min; incubation at room temperature
5; Time; 4 hr; incubation at room temperature
6; Reagent; 4 uL; [2x] 250 mM NaOH
7; Time; 15 sec; centrifuge at 1000 rpm
8; Time; 30 min; incubation at room temperature
9a; Detection; fluorescence (Read 1: AID); EnVision (PerkinElmer) plate reader, 540 excitation and 590 emission filters
9b; Detection; fluorescence (Read 2: UDG); EnVision (PerkinElmer) plate reader, 560 excitation and 665 emission filters
NOTES (numbers refer to sequence above)
1a; Reagents were dispensed in a medium-binding black solid-bottom Greiner plates (789176F) using a BioRptr liquid dispenser. Dispense 3 uL of [4/3x] 1 uM AID (provided by Kohli lab) and [4/3x] 2 U/mL UDG (NEB M0280L) into columns 1, 2, 5 to 48.
1b; Dispense 3 uL of [4/3x] 2 U/mL UDG into column 3.
1c; Dispense 3 uL of [4/3x] 1 uM AID into column 4.
2b; 10 mM Aurintricarboxylic Acid (Sigma A1895) (ATA, 8-point, n = 2, 1:2.5 dilution in column 2) double pin-transferred (Dip Factor = 2) using the Kalypsys (Wako USA) pintool equipped with a 1536 pinhead for a [final] range of 186 nM - 114 uM.
3; Room temperature incubation.
4; Dispense 1 uL of substrate mixture from the Kohli lab [4x] […] DJC20 and [4x] 250 nM DJC23 into columns 1 to 48 .
5; Room temperature incubation.
6; Dispense 4 uL of substrate mixture [2x] 250 mM NaOH into columns 1 to 48.
7; Centrifugation step to remove bubbles.
8; Room temperature incubation
9a; Fluorescence signal (column label AID) was read using the EnVision plate reader. Excitation filter = 540(8) nm, barcode = 311; Emission filter = 590(20) nm, barcode = 217; Mirror = D555, barcode = 405.
9b; Fluorescence signal (column label UDG) was read using the EnVision plate reader. […]
Potency is the fitted concentration of half-maximal effect.

SMILES	activity, negative = inhibition	Potency
CN1CCN(CCCN2c3ccccc3Sc3ccc(Cl)cc32)CC1	-7.51% (inactive)	
CCOC(=O)C(C)(C)Oc1ccc(Cl)cc1	4.92% (inactive)	
Cc1cc(C(C)(C)C)c(O)c(C)c1CC1=NCCN1	7.9% (inactive)	
COc1cc2nc(N(C)CCCNC(=O)C3CCCO3)nc(N)c2cc1OC (stereo not given)	2.78% (inactive)	
C[C@](N)(Cc1ccc(O)c(O)c1)C(=O)O	-5.45% (inactive)	
COc1ccccc1N1CCN(CC(O)COc2cccc3ccccc23)CC1 (stereo not given)	-3.23% (inactive)	
O=c1[nH]cc(F)c(=O)[nH]1	10.1% (inactive)	
CCc1cccc2c3c([nH]c12)C(CC)(CC(=O)O)OCC3 (stereo not given)	-1.02% (inactive)	
CC#C[C@]1(O)CC[C@H]2[C@@H]3CCC4=CC(=O)CCC4=C3[C@@H](c3ccc(N(C)C)cc3)C[C@@]21C	-6.45% (inactive)	
COC(=O)Nc1nc2ccc(C(=O)c3cccs3)cc2[nH]1	8.42% (inactive)	
CN(C)CCCN1c2ccccc2CCc2ccc(Cl)cc21	-0.742% (inactive)	
CN(Cc1cnc2nc(N)nc(N)c2n1)c1ccc(C(=O)N[C@@H](CCC(=O)O)C(=O)O)cc1	6.94% (inactive)	
O=C1N(c2ccccc2)c2ccccc2C1(Cc1ccncc1)Cc1ccncc1	8.72% (inactive)	
NCCc1cnc[nH]1	11.8% (inactive)	
Cc1cc(C(C)(C)C)cc(C)c1CC1=NCCN1	2.54% (inactive)	
CCCNCC(O)COc1ccccc1C(=O)CCc1ccccc1 (stereo not given)	6.61% (inactive)	
Clc1ccccc1C(c1ccccc1)(c1ccccc1)n1ccnc1	-12.6% (inactive)	
NS(=O)(=O)c1cc2c(cc1Cl)NCNS2(=O)=O	7.14% (inactive)	
Nc1ccn([C@H]2CC[C@@H](CO)O2)c(=O)n1	15.8% (inactive)	
COc1ccccc1OCCNCC(O)COc1cccc2[nH]c3ccccc3c12 (stereo not given)	10.1% (inactive)	

SMILES	activity, negative = inhibition	Potency
Cn1ccc2cc3c(cc21)CCN3C(=O)Nc1cccnc1	-2.92% (inactive)	
O=C(c1ccc(F)cc1)C1CCN(CCn2c(=O)[nH]c3ccccc3c2=O)CC1	-1.06% (inactive)	
CCN1CCCC1CNC(=O)c1cc(S(=O)(=O)CC)c(N)cc1OC (stereo not given)	4.68% (inactive)	
CN1CCC(=C2c3ccccc3CC(=O)c3sccc32)CC1	0.711% (inactive)	
O=C1c2c(O)ccc(O)c2C(=O)c2c(NCCNCCO)ccc(NCCNCCO)c21		31.6 µM (active)
Clc1ccc(C(c2ccccc2Cl)C(Cl)Cl)cc1 (stereo not given)	9.62% (inactive)	
CC(C)NCC(O)c1ccc(O)c(O)c1 (stereo not given)	-12% (inactive)	
COc1ccccc1OCC(O)CN1CCN(CC(=O)Nc2c(C)cccc2C)CC1 (stereo not given)	12.3% (inactive)	
NC(=O)OCC(COC(N)=O)c1ccccc1	15.3% (inactive)	
NC(CO)C(=O)NNCc1ccc(O)c(O)c1O (stereo not given)	-27.1% (inactive)	
Cc1ccccc1N1C(=O)c2cc(S(N)(=O)=O)c(Cl)cc2NC1C (stereo not given)	1.83% (inactive)	
O=C1Cc2cc(CCN3CCN(c4nsc5ccccc45)CC3)c(Cl)cc2N1	-11.1% (inactive)	
CN1CCC(=C2c3ccccc3C=Cc3ccccc32)CC1	9.57% (inactive)	
CN1CCN2c3ccccc3Cc3ccccc3C2C1 (stereo not given)	8.43% (inactive)	
CC(CCc1ccc(O)cc1)NCCc1ccc(O)c(O)c1 (stereo not given)	10.5% (inactive)	
COc1nc(C)nc(Cl)c1NC1=NCCN1	13.6% (inactive)	
Nc1c2c(nc3ccccc13)CCCC2	11.5% (inactive)	
O=c1c(-c2ccc(O)cc2)coc2cc(O)cc(O)c12	10.5% (inactive)	
CC(C)C(=O)Nc1ccc([N+](=O)[O-])c(C(F)(F)F)c1	-3.43% (inactive)	
CN1C(C(=O)Nc2ccccn2)=C(O)c2ccccc2S1(=O)=O	6.37% (inactive)	
